Source: PubChem BioAssay AID862 (The Scripps Research Institute Molecular Screening Center, 2007)
Out of some 190,000 compounds screened, about 1,700 (0.89%) were called active. This is one part of a sample in which actives are shown more often than they occur. Values without a mark were called inactive.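 Rule for the calls: active = inhibition above the mean inhibition across all screened compounds plus 3 SD (cut at about 44% in these data); inactive = the rest.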

Assay: IL-6 driven STAT3 reporter inhibitors, primary screen, U3A cells, luciferase, luminescence, MLSCN library (AID 862);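 note: 0% = DMSO only wells and 100% = 100 µM nifuroxazide control wells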
Settings: IL-6 STAT3-luciferase reporter, at 5.5 µM, hits give high values, host cell line lacks STAT1

Point of comparison: `C/C(=N\NC(=O)CNC(=O)C(c1ccccc1)c1ccccc1)c1ccc(C)cc1`, inhibition -6.9%. Against it:
- CCOC(=O)N1CCC(NC(=O)C(NS(=O)(=O)c2ccc3c(c2)CCN3C(=O)CC)C(C)C)CC1 (stereo not given) — higher, 8.6%
- CCOc1ccc(NS(=O)(=O)c2ccc(C)c(C(N)=O)c2)cc1 — higher, 20.3%
- COc1cccc(/C=C/C(=O)Nc2ccc3c(c2)OCCO3)c1 — higher, 30.9%
- O=C(Cn1cnc2ccccc21)N/N=C/c1ccco1 — higher, 1.9%
- Cc1ccc(Cn2ccc(NC(=O)c3cc(C(C)C)on3)n2)cc1 — higher, 15.3%
- O=C(c1cc(-c2cccs2)on1)N1CCCCC1 — higher, 24.7%
- C=CCn1nc(-c2ccccc2)c2c(C)onc2c1=O — higher, 1.6%
- Cc1csc(=Nc2ccccc2)n1CCO — higher, 5.8%
- Cc1csc(=NC(=O)c2ccccc2)n1CCO — higher, 0.5%
- COC(=O)Cc1ccc(NC(=S)NCc2ccco2)cc1 — higher, 2.5%
- COc1ccc(-c2noc(-c3ccc(C)cc3)n2)cc1 — higher, 11.2%
- COc1ccc(-c2noc(-c3cccc(OC)c3OC)n2)cc1OC — higher, 9.5%
- COCCCNC(=O)/C=C/c1ccc(OCc2c(F)cccc2Cl)cc1 — higher, 20%
- Cc1ccc(NC(=O)Nc2nnc(-c3ccncc3)s2)cc1 — higher, 9.8%
- CC1CC(C)CN(CCC(=O)Nc2ccc3c(c2)CCC3)C1 (stereo not given) — higher, 3.9%
- O=C(/C=C/c1ccccc1[N+](=O)[O-])OC1CCCCC1=O (stereo not given) — higher, 4.5%
- NC(=O)Cc1nc2scc(-c3ccc(Cl)cc3)c2c(=O)[nH]1 — higher, 16%
- O=c1[nH]c(CN2CCOCC2)nc2cc(Cl)ccc12 — higher, 4.9%
- CCOc1cccc(/C=N/N2C(=O)CSC2=S)c1O — higher, 2.5%
- Cc1ccc2[nH]c(=O)c(CN3CCCCC3)c(-c3ccccc3)c2c1 — higher, 8.1%
- NC(=O)COC(=O)/C=C/c1ccc2ccccc2n1 — higher, -0.2%
- CCOc1ccccc1NC(=O)c1cccnc1 — higher, 6%
- CC(OC(=O)c1ccc2ccccc2n1)C(=O)c1ccccc1 (stereo not given) — higher, -6.4%
- COc1cccc2sc(NNC(=O)c3nc4ccccc4s3)nc12 — lower, -23.2%
- CCn1c2ccccc2c2cc(NC(=O)COC(=O)c3cc(S(=O)(=O)N4CCCCC4)ccc3Cl)ccc21 — higher, 4%
- COc1ccc(/C=C/C2=CC(C)(C)NC(=S)N2)c(OC)c1 — higher, 9.7%
- COC(=O)Cn1cc(/C=C/[N+](=O)[O-])c2ccccc21 — higher, -0.7%
- CN1C(=O)/C(=C/c2ccco2)SC1=Nc1cccc(C(=O)O)c1 — higher, 3.5%
- CC(C)C(=O)Nc1ccc2c3c(cccc13)CC2 — higher, 1.8%
- COc1ccc(C(=O)Nc2nncs2)c(OC)c1 — higher, 8.6%
- Cc1ccnc(NC(=O)c2ccoc2C)c1 — higher, 10.5%
- COc1cc(SC)ccc1C(=O)NCCOc1ccccc1Cl — lower, -8.5%
- COC(=O)c1sc(NC(=O)c2csc3c2CCCC3)nc1C — lower, -15.5%
- COc1ccccc1CNC(=O)c1ccc(SC)cc1OC — higher, 11.4%
- CC(=O)Nc1cccc(C(=O)Nc2nc(C)cs2)c1 — higher, 10.2%
- O=c1c2ccccc2c(-c2ccccc2)nn1-c1ccccn1 — higher, 4.6%
- O=C(CP(=O)(c1ccccc1)c1ccccc1)N1CCOCC1 — higher, 6.3%
- COC(=O)Cc1ccc(OCC(=O)Nc2ccc(OC(F)(F)F)cc2)cc1 — lower, -10.9%
- CCN1CCN(CC(=O)c2cc(OC)c(OC)c(OC)c2)CC1 — higher, 11.2%
- Cc1ccc(-c2csc(NC(=O)Cc3cccs3)n2)cc1C — higher, 12.1%
- COc1ccc(-c2csc(NC(=O)CCCc3cccs3)n2)cc1 — higher, 23.2%
- c1ccc(C2CNCc3c2ccc2ccccc32)cc1 (stereo not given) — higher, 3.3%
- O=S(=O)(Nc1ccccn1)c1ccc(Oc2ccccc2)cc1 — higher, -1.5%
- COc1ccc(S(=O)(=O)Nc2cccnc2)c(Cl)c1Cl — higher, 5.5%
- Cn1c(CCCOc2ccc(Cl)cc2Cl)n[nH]c1=S — higher, 9.7%
- O=C(COC(=O)C1CC2C=CC1C2)Nc1ccccc1 (stereo not given) — higher, 1%
- CCCCCc1ccc(-c2ccc(OCC)cc2)nc1 — higher, 25.3%
- CCCCCC(=O)Nc1ccc(-c2cn3cccnc3n2)cc1 — higher, 11.1%
- CCCN(CC(=O)Nc1ccccc1C)C(=O)c1cc(=O)[nH]c2ccccc12 — higher, 3.5%
- N#Cc1nc(-c2ccc(OCc3ccccc3)cc2)oc1NCCCN1CCOCC1 — higher, 14.7%
- N#Cc1nc(Cc2ccccc2)oc1NCCc1ccccc1 — lower, -13.4%
- COC(=O)c1sc2[nH]c(=S)n(N)c(=O)c2c1C — higher, 8.3%
- Cc1ccc(CN(Cc2cccnc2)C(=S)Nc2cccc(Cl)c2C)cc1 — higher, 9.3%
- O=C(CN1CCN(c2ccccn2)CC1)N1CCc2ccccc21 — higher, 1.6%
- CNC(=O)CN1C(=O)c2ccccc2S1(=O)=O — higher, 10.2%
- O=c1cc(CSc2ccc(Cl)cc2)nc(N2CCOCC2)[nH]1 — lower, -7.4%
- CCOc1ncccc1C(=O)OCc1cn2cc(Cl)ccc2n1 — higher, 12.3%
- CCOC(=O)NN1C(=O)c2ccccc2NC1c1cccc(O)c1 (stereo not given) — lower, -10%
- CN(CCc1ccccn1)C(=O)CCC1CCCN(Cc2ccccc2OC(F)F)C1 (stereo not given) — higher, 4.3%
- Cc1cc(C)c2[nH]c(=O)c(CN(Cc3ccccc3)C(=S)NCCCN(C)C)cc2c1 — higher, -4.1%
- C1CC1Cc1noc(CN2CCN(CC3CC3)CC2)n1 — higher, 2.5%
- CN(CC(=O)Nc1cccc(F)c1)CC(=O)Nc1cccc([N+](=O)[O-])c1 — higher, -4.2%
- Cc1ccc(CN(C)CC(=O)Nc2cccc([N+](=O)[O-])c2)o1 — higher, 5.5%
- O=S(=O)(NC1CC1)c1ccc2c3c(cccc13)CC2 — higher, 11.9%
- CCOC(=O)CSc1nc(C)cc2c1C(=O)OC2 — higher, -1%
- CCOc1ccc(Br)cc1CSC(=N)N — higher, 34.7%
- c1ccc2c(CSCc3nc4ccccc4[nH]3)cccc2c1 — higher, 4.1%
- CN(C)CCOCCOc1ccc(Cl)c2ccccc12 — higher, 9.5%
- Cc1cc(C(=O)CSc2nc(N)cc(=O)[nH]2)c(C)n1-c1cccc(F)c1 — higher, 20.1%
- CCCc1cc(=O)[nH]c(SCC(=O)c2cc(C)n(CCC)c2C)n1 — higher, 10.6%
- COc1ccc(-c2nc3cc([N+](=O)[O-])ccc3o2)cc1OC — higher, 20.3%
- COc1ccc2oc(-c3cccc(NC(=O)CSc4ccc(Cl)cc4)c3)nc2c1 — higher, -4.6%
- Cc1ccc(C(=O)Cc2nnc(C)s2)cc1 — higher, -4.3%
- COc1cccc(C(=O)Nc2cccnc2)c1OC — higher, 2.9%
- O=C(Nc1cccnc1)c1cccc(S(=O)(=O)N2CCCC2)c1 — higher, 6.6%
- Cc1ccc(-n2c(SCC(=O)N/N=C/C=C/c3ccccc3[N+](=O)[O-])nc3ccccc3c2=O)cc1 — higher, 1.3%
- CC(Sc1nncn1C)C(=O)Nc1cc(C(F)(F)F)ccc1N1CCOCC1 (stereo not given) — higher, 0.4%
- OCCNCc1cccc(OCc2ccccc2Cl)c1 — lower, -9.4%
- S=c1[nH]nc(/C=C/c2ccccc2)o1 — higher, -4.3%
- CCn1c(/C=C/c2ccc([N+](=O)[O-])o2)nc2ccccc2c1=O — higher, 25.7%
- COc1ccc(/C=C/C(=O)c2ccc(NS(=O)(=O)c3ccc(C)cc3)cc2)cc1O — higher, -5.1%
- Cc1ccc(O)c(-c2cc(C(=O)NCc3ccccc3)[nH]n2)c1 — higher, -0.7%
- CCCn1nc(C(=O)Nc2ccc3nc(C)sc3c2)c2ccccc2c1=O — higher, 0.8%

In the case of `Cc1cc(NC(=O)c2cc(-c3cccs3)on2)nn1Cc1ccc(Cl)cc1`, the inhibition is reported as 47.2% (active).
In the case of `OCCn1c(-c2ccccc2)csc1=Nc1ccccc1`, the inhibition is reported as 46.5% (active).
In the case of `COc1ccc(-c2nc(-c3ccccc3)no2)c(OC)c1`, the inhibition is reported as 102% (active).
For `O=c1[nH]c(CCl)nc2cc(-c3ccc(Cl)cc3)sc12`, the inhibition was 51.2% (active).
For `COc1cccc(/C=C/c2ccc3ccccc3n2)c1OC(C)=O`, the inhibition was 89.8% (active).
In the case of `CCOc1cccc(/C=C/c2ccc3ccccc3n2)c1OC(C)=O`, the inhibition is reported as 58.6% (active).
For `COc1cc(SC)ccc1C(=O)Nc1nc(C)cs1`, the inhibition was 111% (active).
For `COc1cc(SC)ccc1C(=O)Nc1cc(C)ccn1`, the inhibition was 55.6% (active).
In the case of `COC(=O)c1sc(NC(=O)c2ccc(OC)cc2OC)nc1C`, the inhibition is reported as 86% (active).
With `CCCc1ccc(-c2csc(NC(=O)Cc3cccs3)n2)cc1` the inhibition was 43.7% (active).
For `COc1ccccc1Oc1ccc(S(=O)(=O)Nc2cccnc2)cc1`, the inhibition was 48.9% (active).
In the case of `CCCCCc1ccc(-c2ccc(C(=O)O)cc2)nc1`, the inhibition is reported as 52.6% (active).
In the case of `N#Cc1nc(COc2ccc(-c3ccccc3)cc2)oc1NCc1cccnc1`, the inhibition is reported as 45.2% (active).
With `O=C(CN1C(=O)c2ccccc2S1(=O)=O)N1CCc2ccccc21` the inhibition was 89.1% (active).
With `Clc1ccc2nc(CSc3ccccc3)cn2c1` the inhibition was 62.7% (active).
In the case of `Cc1ccc(NC(=O)CN(C)CC(=O)Nc2cccc(F)c2)cc1[N+](=O)[O-]`, the inhibition is reported as 46.8% (active).
For `N=C(N)SCc1cccc2ccccc12`, the inhibition was 47.8% (active).
In the case of `Cc1cc(C(=O)CSc2nc(N)cc(=O)[nH]2)c(C)n1CCc1ccc(Cl)cc1`, the inhibition is reported as 43.7% (active).
In the case of `COc1cccc(-c2nc3cc(C)ccc3o2)c1`, the inhibition is reported as 45% (active).
In the case of `O=C(Nc1cccnc1)c1noc2c1CCCCC2`, the inhibition is reported as 43.9% (active).
For `O=c1oc(/C=C/c2ccccc2)nc2ccccc12`, the inhibition was 44.2% (active).
